For part of these data: Measured potencies and affinities stand elsewhere. Calls of active or inactive are those of the source.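 Rule for the calls, unless noted: active = calcium signal rise above buffer-control mean plus 5 SD in both duplicates, and also a hit in the primary screen; inactive = the rest.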
What was measured:
[1] = tested on: TRPC4 beta (transient receptor potential cation channel C4), mouse; assay: TRPC4 cation channel opening, retest – cell-based, Fluo4 calcium, HEK293 TRPC4beta/mu-opioid, duplicates, 10 µM, confirmation (AID 2426;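 active = fluorescence ratio normalized to control raised more than 50% in primary screen plus both repeat runs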); details: Fluo4 calcium fluorescence, at 10 µM; stronger effect = higher value
[2] = tested on: transient receptor potential cation channel C4 beta (TRPC4), mouse; assay: TRPC4 cation channel opening, second retest – cell-based, second round, Fluo4, HEK293 TRPC4beta/mu-opioid, 1 µM, confirmation (AID 2461;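 active = primary screen active and over 50% activation in each of two duplicate runs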); details: Fluo4 calcium fluorescence, at 1 µM; stronger effect = higher value
[3] = tested on: TRPC4 (transient receptor potential cation channel C4 beta), mouse; assay: potentiation of DAMGO EC20 TRPC4 response – cell-based, second round, Fluo-4, HEK293 TRPC4beta/mu-opioid, 1 µM, confirmation (AID 2554;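 active = primary screen hit whose fluorescence ratio, in both repeats, exceeds the weak agonist control mean by 3 SD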); details: DAMGO EC20, Fluo-4 calcium flux, at 1 µM; stronger effect = higher value
[4] = tested on: TRPC4 beta (transient receptor potential cation channel C4), mouse; assay: potentiation of DAMGO EC20 TRPC4 response – cell-based, Fluo-4, HEK293 TRPC4beta/mu-opioid, confirmation (AID 2555;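 active = primary screen hit whose calcium fluorescence ratio, in both repeats, exceeds the weak agonist control mean by 3 SD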); details: DAMGO EC20, Fluo-4 calcium flux, at 10 µM; stronger effect = higher value
[5] = biological target: Short transient receptor potential channel 4 (Mus musculus) (UniProt Q9QUQ5); assay: blockers of DAMGO-evoked TRPC4 calcium flux – cell-based, Fluo4, HEK293 TRPC4beta/mu-opioid, confirmation (AID 2636;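 active = calcium signal cut by more than 3 SD below the full-agonist control yet still positive, in both repeats and the earlier primary screen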); details: at 10 µM; stronger effect = higher value
[6] = biological target: Short transient receptor potential channel 4 (Mus musculus) (UniProt Q9QUQ5); assay: blockers of DAMGO-evoked TRPC4 calcium flux – cell-based, second round, Fluo4, HEK293 TRPC4beta/mu-opioid, 1 µM, confirmation (AID 2637;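 active = calcium signal ratio cut to more than 3 SD under the fully stimulated control mean yet still positive, in both repeats and the primary screen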); details: at 1 µM; stronger effect = higher value
[7] = biological target: Short transient receptor potential channel 4 (Mus musculus) (UniProt Q9QUQ5); assay: calcium entry via TRPC4 opening agents – cell-based, HEK293 TRPC4/mu-opioid, Fluo-4 calcium, dose response (AID 434937;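 active = primary screen activator hit with a dose response curve and TRPC4 channel activation at any tested dose; inactive = no activation, no dose response, or not a primary hit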)
[8] = biological target: Short transient receptor potential channel 4 (Mus musculus) (UniProt Q9QUQ5); assay: potentiation of DAMGO-evoked TRPC4 calcium signal – cell-based, HEK293 TRPC4/mu-opioid, Fluo-4 calcium, EC20 DAMGO, dose response (AID 434941;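 active = earlier screen potentiator hit that boosts the TRPC4 ion channel at some dose, with a dose response; inactive = no potentiation, no dose response, or not a prior hit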;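 note: calcium entry triggered by an EC20 dose of DAMGO at the co-expressed mu-opioid receptor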)
[9] = biological target: Short transient receptor potential channel 4 (Mus musculus) (UniProt Q9QUQ5); assay: block of DAMGO-driven TRPC4 calcium entry – cell-based, HEK293 TRPC4/mu-opioid, Fluo-4 calcium, dose response (AID 434942;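 active = primary screen inhibitor hit that blocks the TRPC4 channel at some tested dose, yielding a dose curve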)
[10] = biological target: Short transient receptor potential channel 6 (Mus musculus) (UniProt Q61143); assay: TRPC6 blockade by TRPC4 inhibitor hits – cell-based, HEK293, membrane potential dye, duplicate, selectivity assay for TRPC4 inhibitor project, confirmation (AID 434948;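 active = active in primary screen and both duplicates, each dropping signal beyond three positive-control SD with fluorescence still positive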); details: HEK293 TRPC6, membrane potential dye fluorescence, at 10 µM, stimulated with maximal-effect acetylcholine; stronger effect = higher value
[11] = biological target: Short transient receptor potential channel 6 (Mus musculus) (UniProt Q61143); assay: TRPC6 opening by TRPC4 activator hits – cell-based, HEK293, membrane potential dye, duplicate, selectivity assay for TRPC4 activator project, confirmation (AID 434950;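 active = membrane potential signal rise above negative control mean plus 3 SD in both duplicates, also active in the earlier TRPC4 screen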;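 for activation: 0% = buffer only wells and 100% = acetylcholine maximal-effect wells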); details: HEK293 TRPC6, membrane potential fluorescence, at 10 µM; activation: stronger effect = higher value; outcome: activation
[12] = biological target: Short transient receptor potential channel 6 (Mus musculus) (UniProt Q61143); assay: positive modulators of mouse TRPC6 channel – HEK293 cells, membrane potential dye, duplicate, selectivity assay for TRPC4 potentiator project, confirmation (AID 434952;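 active = compound raising the membrane signal above positive-control mean plus 3 SD in both repeats, and a primary screen hit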); details: HEK293 TRPC6, membrane potential dye fluorescence, at 10 µM, maximal acetylcholine added after compound; stronger effect = higher value
[13] = biological target: Short transient receptor potential channel 4 (Mus musculus) (UniProt Q9QUQ5); assay: calcium flux activators in TRPC4/5HT1a cells, counter-screen for TRPC4 activator project, cell-based, second counter screen, HEK293 TRPC4/5HT1a, Fluo-4 (AID 434977); details: Fluo-4 calcium flux, at 10 µM; stronger effect = higher value
[14] = serotonin-gated TRPC4 signal block – cell-based, second counter screen, HEK293 TRPC4/5HT1a, Fluo-4, counter-screen for TRPC4 inhibitor project, confirmation (AID 434978;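 active = primary screen active whose calcium signal fell more than 3 SD beyond the full-serotonin control mean in both duplicate plates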;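 note: serotonin given first at submaximal then at maximal dose after compound preincubation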); details: Fluo-4 calcium flux, at 10 µM, serotonin added to trigger calcium flux; stronger effect = higher value
[15] = tested on: TRPC4 (mouse), co-expressed with 5HT1a in HEK293; assay: enhancement of serotonin-evoked TRPC4 response – cell-based, second counter screen, HEK293 TRPC4/5HT1a, Fluo-4, counter-screen for TRPC4 potentiator project, confirmation (AID 434979;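 active = signal rise over 3 SD above mean of control wells given weak agonist, in both repeats and first screen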); details: Fluo-4 calcium flux, at 10 µM, serotonin added at its EC20 dose; stronger effect = higher value
[16] = nonspecific calcium rise without TRPC4 – cell-based, HEK293 mu-opioid receptor line, counter-screen for TRPC4 activator project, confirmation (AID 449723;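 active = hit in primary screen, with calcium signal over 5 SD above buffer well mean in both duplicates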;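 note: counter screen cells carry the mu-opioid receptor alone and lack TRPC4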); details: HEK293 mu-opioid cells, Fluo-4 calcium fluorescence, at 10 µM; stronger effect = higher value
[17] = nonspecific potentiation of DAMGO calcium response – cell-based, HEK293 mu-opioid receptor line, counter-screen for TRPC4 allosteric potentiator project, confirmation (AID 449724;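 active = calcium signal rise more than 3 SD above the low-dose agonist control mean, in both duplicate plates and the primary screen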); details: HEK293 mu-opioid receptor cells, Fluo-4 calcium flux, at 10 µM, compound added before EC20 DAMGO stimulus; stronger effect = higher value

Chain of Short transient receptor potential channel 6 (Mus musculus) (Q61143 whole entry, looked up): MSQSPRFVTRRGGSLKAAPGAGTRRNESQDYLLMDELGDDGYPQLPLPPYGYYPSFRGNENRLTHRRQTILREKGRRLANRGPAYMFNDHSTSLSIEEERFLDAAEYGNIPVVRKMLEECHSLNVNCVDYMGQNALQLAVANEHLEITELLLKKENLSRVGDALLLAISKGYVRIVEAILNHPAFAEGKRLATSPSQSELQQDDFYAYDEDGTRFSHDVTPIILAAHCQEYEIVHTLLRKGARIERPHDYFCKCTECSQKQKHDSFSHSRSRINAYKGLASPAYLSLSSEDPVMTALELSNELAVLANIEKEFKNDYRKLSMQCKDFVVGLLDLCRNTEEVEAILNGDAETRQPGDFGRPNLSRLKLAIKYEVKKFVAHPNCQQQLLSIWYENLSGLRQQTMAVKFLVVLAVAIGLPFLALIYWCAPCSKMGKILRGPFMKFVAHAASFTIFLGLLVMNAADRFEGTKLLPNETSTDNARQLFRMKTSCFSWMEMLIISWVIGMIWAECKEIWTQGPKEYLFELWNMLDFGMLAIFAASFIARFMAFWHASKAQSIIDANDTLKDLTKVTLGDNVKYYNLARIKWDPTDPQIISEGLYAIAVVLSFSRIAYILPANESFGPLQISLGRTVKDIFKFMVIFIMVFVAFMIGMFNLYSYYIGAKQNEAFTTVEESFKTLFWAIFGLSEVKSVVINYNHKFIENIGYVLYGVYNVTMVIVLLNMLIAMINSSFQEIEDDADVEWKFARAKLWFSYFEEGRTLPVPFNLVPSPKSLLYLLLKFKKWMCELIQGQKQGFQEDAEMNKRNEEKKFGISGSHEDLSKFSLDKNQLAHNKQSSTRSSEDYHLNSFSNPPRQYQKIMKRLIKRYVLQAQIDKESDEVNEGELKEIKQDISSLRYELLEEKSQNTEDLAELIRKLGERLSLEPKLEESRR
Chain of Short transient receptor potential channel 4 (Mus musculus) (Q9QUQ5 whole entry, looked up): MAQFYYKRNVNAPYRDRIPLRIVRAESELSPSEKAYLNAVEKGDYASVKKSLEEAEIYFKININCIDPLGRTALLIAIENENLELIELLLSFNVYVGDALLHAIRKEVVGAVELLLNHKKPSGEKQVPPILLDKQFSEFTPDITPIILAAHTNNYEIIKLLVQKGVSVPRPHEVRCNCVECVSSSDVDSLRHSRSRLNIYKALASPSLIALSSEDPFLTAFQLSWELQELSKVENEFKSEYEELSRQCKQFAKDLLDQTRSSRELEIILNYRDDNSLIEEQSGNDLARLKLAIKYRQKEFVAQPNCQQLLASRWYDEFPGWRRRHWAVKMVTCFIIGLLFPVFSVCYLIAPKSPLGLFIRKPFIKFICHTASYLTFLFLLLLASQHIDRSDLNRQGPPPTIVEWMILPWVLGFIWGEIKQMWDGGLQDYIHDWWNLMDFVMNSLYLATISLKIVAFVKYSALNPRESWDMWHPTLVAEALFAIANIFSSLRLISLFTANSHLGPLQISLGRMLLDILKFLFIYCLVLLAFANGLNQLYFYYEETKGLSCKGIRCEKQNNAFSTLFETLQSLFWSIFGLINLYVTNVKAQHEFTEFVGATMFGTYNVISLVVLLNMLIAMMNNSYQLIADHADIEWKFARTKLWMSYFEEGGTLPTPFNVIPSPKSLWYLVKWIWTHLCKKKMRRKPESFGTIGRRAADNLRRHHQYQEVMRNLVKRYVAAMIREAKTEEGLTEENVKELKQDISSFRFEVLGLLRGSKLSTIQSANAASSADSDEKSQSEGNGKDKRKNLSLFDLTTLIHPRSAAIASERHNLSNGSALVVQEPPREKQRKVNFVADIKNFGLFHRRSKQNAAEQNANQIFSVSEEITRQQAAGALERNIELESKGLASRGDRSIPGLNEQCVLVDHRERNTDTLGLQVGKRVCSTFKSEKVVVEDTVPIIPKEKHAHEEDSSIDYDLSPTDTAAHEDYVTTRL

CC1CC(C)CN(CCCNC(=O)C2CCCN(c3ncnc4c3nc3n4CCCCC3)C2)C1 (stereo not given)
inactive: outcome [1] | outcome [2] | outcome [4] | outcome [5] | outcome [6] | outcome [7] | outcome [8] | outcome [9] | outcome [10] | outcome [11] | outcome [12] | outcome [13] | outcome [14] | outcome [16] | outcome [17]
active: potentiation [3] 18% | potentiation [15] 17.1%

CCCC1C(=O)Nc2ccccc2N1C(=O)c1ccc(C(C)(C)C)cc1 (stereo not given)
active: potentiation [15] 30.4%
inactive: outcome [1] | outcome [2] | outcome [3] | outcome [4] | outcome [5] | outcome [6] | outcome [7] | outcome [8] | outcome [9] | outcome [10] | outcome [11] | outcome [12] | outcome [13] | outcome [14] | outcome [16] | outcome [17]

OC1(c2ccc(Cl)cc2)CN(c2ccccc2)C2=[N+]1CCS2 (stereo not given)
inactive: outcome [1] | outcome [2] | outcome [3] | outcome [4] | outcome [5] | outcome [6] | outcome [7] | outcome [8] | outcome [9] | outcome [10] | outcome [12] | outcome [13] | outcome [14] | outcome [15] | outcome [16] | outcome [17]
active: activation [11] 38%

Cc1cc(OCC(=O)NNC(=S)NC(=O)c2cccs2)ccc1Cl
inactive: outcome [1] | outcome [2] | outcome [3] | outcome [4] | outcome [5] | outcome [6] | outcome [7] | outcome [8] | outcome [9] | outcome [10] | outcome [11] | outcome [12] | outcome [13] | outcome [14] | outcome [15] | outcome [16] | outcome [17]

Cn1c(=O)c2c(nc(SCCN3CCCCC3)n2Cc2ccccc2)n(C)c1=O
active: potentiation [4] 36% | potentiation [15] 50.5%
inactive: outcome [1] | outcome [2] | outcome [3] | outcome [5] | outcome [6] | outcome [7] | outcome [8] | outcome [9] | outcome [10] | outcome [11] | outcome [12] | outcome [13] | outcome [14] | outcome [16] | outcome [17]

CN(Cc1ccco1)C(=O)Cn1ncc2c([nH]c3ccccc32)c1=O
active: potentiation [4] 10% | potentiation [15] 61.1%
inactive: outcome [1] | outcome [2] | outcome [3] | outcome [5] | outcome [6] | outcome [7] | outcome [8] | outcome [9] | outcome [10] | outcome [11] | outcome [12] | outcome [13] | outcome [14] | outcome [16] | outcome [17]

Clc1ccc(Cl)c(OCCCCN2CCNCC2)c1
inactive: outcome [1] | outcome [2] | outcome [3] | outcome [5] | outcome [6] | outcome [7] | outcome [8] | outcome [9] | outcome [10] | outcome [11] | outcome [12] | outcome [13] | outcome [14] | outcome [16] | outcome [17]
active: potentiation [4] 13% | potentiation [15] 6.61%

O=S(=O)(c1ccccc1Cl)N1CCC(Cc2ccccc2)CC1
active: potentiation [4] 16% | potentiation [15] 6.72%
inactive: outcome [1] | outcome [2] | outcome [3] | outcome [5] | outcome [6] | outcome [7] | outcome [8] | outcome [9] | outcome [10] | outcome [11] | outcome [12] | outcome [13] | outcome [14] | outcome [16] | outcome [17]

CCOc1cc(/C=C(\C#N)C(=O)Nc2cccc(C(=O)O)c2)cc(Br)c1OC(=O)c1ccc(OC)cc1
active: potentiation [4] 28% | potentiation [15] 16.7%
inactive: outcome [1] | outcome [2] | outcome [3] | outcome [5] | outcome [6] | outcome [7] | outcome [8] | outcome [9] | outcome [10] | outcome [11] | outcome [12] | outcome [13] | outcome [14] | outcome [16] | outcome [17]

O=[N+]([O-])c1ccccc1CN1CCN(S(=O)(=O)c2ccccc2)CC1
active: potentiation [4] 11%
inactive: outcome [1] | outcome [2] | outcome [3] | outcome [5] | outcome [6] | outcome [7] | outcome [8] | outcome [9] | outcome [10] | outcome [11] | outcome [12] | outcome [13] | outcome [14] | outcome [15] | outcome [16] | outcome [17]

COc1ccc(NC(C)=O)cc1NC(C)C(=O)Nc1cc(C(F)(F)F)ccc1N1CCOCC1 (stereo not given)
active: potentiation [15] 14.5%
inactive: outcome [1] | outcome [2] | outcome [3] | outcome [4] | outcome [5] | outcome [6] | outcome [7] | outcome [8] | outcome [9] | outcome [10] | outcome [11] | outcome [12] | outcome [13] | outcome [14] | outcome [16] | outcome [17]

N=c1oc2ccc(Cl)cc2cc1C(=O)NC1CCCCCC1
inactive: outcome [1] | outcome [2] | outcome [3] | outcome [4] | outcome [5] | outcome [6] | outcome [7] | outcome [8] | outcome [9] | outcome [10] | outcome [11] | outcome [12] | outcome [13] | outcome [14] | outcome [15] | outcome [16] | outcome [17]

CCOc1ccc(S(=O)(=O)N2CCN(C(=S)NC3CC3)CC2)cc1
active: potentiation [4] 9% | potentiation [15] 30.7%
inactive: outcome [1] | outcome [2] | outcome [3] | outcome [5] | outcome [6] | outcome [7] | outcome [8] | outcome [9] | outcome [10] | outcome [11] | outcome [12] | outcome [13] | outcome [14] | outcome [16] | outcome [17]

CCCc1ccc(OCc2ccc(C(=O)N3CCSCC3)o2)cc1
inactive: outcome [1] | outcome [2] | outcome [3] | outcome [5] | outcome [6] | outcome [7] | outcome [8] | outcome [9] | outcome [10] | outcome [11] | outcome [12] | outcome [13] | outcome [14] | outcome [16] | outcome [17]
active: potentiation [4] 36% | potentiation [15] 30.2%

CCn1c2ccccc2c2cc(NC(=O)CN3CCCC3)ccc21
inactive: outcome [1] | outcome [2] | outcome [3] | outcome [5] | outcome [6] | outcome [7] | outcome [8] | outcome [9] | outcome [10] | outcome [11] | outcome [12] | outcome [13] | outcome [14] | outcome [16] | outcome [17]
active: potentiation [4] 33% | potentiation [15] 11.8%

Source: PubChem BioAssay
